38 compounds from PubChem BioAssay (NCATS) can be followed below.

Records with an inconclusive call do not appear. Where a call stands in place of a potency, no number is given. Active and inactive are the calls of the source. Calls come from the whole dose curve; tested in HEK293 reporter line. Numbered stars: 1 amine (or outer) side, 2 acyl side, 3 side chain; on linkers, the order of the positions; unused ones are H or OH. Bridge positions count the residues as written; N and C are the ends. Square brackets hold non-standard residues; d marks the D form. Peptide text beside a SMILES is read from it. I, II: the chains in the order shown. Actinocin(9to1) = Cc1c2oc3c(C)ccc(C(=O)[*:1])c3nc-2c(C(=O)[*:2])c(N)c1=O; NMeV = CN[C@H](C(=O)O)C(C)C; Sar = CNCC(=O)O
Potency is the fitted concentration of half-maximal effect.

This assay in a line: qHTS for Inhibitors of the Functional Ribonucleoprotein Complex (vRNP) of Lassa (LASV) Arenavirus: LASV Primary Screen - GLuc reporter signal (AID 1347082). Note: nearly all actives have a fitted effect of over 60% in size. To be noted: LASV minigenome vRNP, Gaussia luciferase reporter; series mostly up to 57.5 µM.
As for `COC(=O)C(c1ccccc1Cl)N1CCc2sccc2C1` (stereo not drawn), the Potency entry was “inactive”.

Turning to `CC/C=C(\C(=O)N[C@@H]1C(=O)N2C(C(=O)OCOC(=O)C(C)(C)C)=C(COC(N)=O)CS[C@H]12)c1csc(N)n1`, the Potency result was “inactive”.

Turning to `CNC(=O)c1cc(Oc2ccc(NC(=O)Nc3ccc(Cl)c(C(F)(F)F)c3)cc2)ccn1`, the Potency is 38.5 µM (active).

Turning to `CN(CCOc1ccc(NS(C)(=O)=O)cc1)CCc1ccc(NS(C)(=O)=O)cc1`, the Potency entry was “inactive”.

In the case of `CN1CCC[C@@H]1CCO[C@](C)(c1ccccc1)c1ccc(Cl)cc1`, the Potency result was “inactive”.

`CC1(CN2CCC(n3c(=O)[nH]c4ccccc43)CC2)OCc2ccccc2-n2cccc21` (stereo not drawn): the Potency result is “inactive”.

For the compound `C#Cc1cccc(Nc2ncnc3cc(OCCOC)c(OCCOC)cc23)c1`, the Potency result is “inactive”.

With `CC1(C)S[C@@H]2[C@H](NC(=O)[C@H](N)c3ccccc3)C(=O)N2[C@H]1C(=O)O`, the Potency entry was “inactive”.

As for `C[C@]12CC[C@H]3[C@@H](CCC4=CC(=O)CC[C@@H]43)[C@@H]1CC[C@@H]2OC(=O)CCc1ccccc1`, the Potency entry was “inactive”.

As to `Nc1ncn([C@@H]2O[C@H](CO)[C@@H](O)[C@H]2O)c(=O)n1`, the Potency entry is “inactive”.

Turning to `CN1C(=S)CN=C(c2ccccc2)c2cc(Cl)ccc21`, the Potency entry is “inactive”.

For `C=C1C[C@@H]2[C@H](CC[C@]3(C)C(=O)CC[C@@H]23)[C@@]2(C)C=CC(=O)C=C12`, the Potency result was “inactive”.

Turning to `CN1CCN(C2=Nc3cc(Cl)ccc3Nc3ccccc32)CC1`, the Potency result is “inactive”.

In the case of `CCOc1ccc2ccccc2c1C(=O)N[C@@H]1C(=O)N2[C@@H]1SC(C)(C)[C@@H]2C(=O)O`, the Potency entry is “inactive”.

With `Clc1ccc(COC(Cn2ccnc2)c2ccc(Cl)cc2Cl)cc1` (stereo not drawn), the Potency result was “inactive”.

`O=C(c1ccc(OCCN2CCCCC2)cc1)c1c(-c2ccc(O)cc2)sc2cc(O)ccc12`: the Potency result was “inactive”.

As to `COc1ccc(OC)c(C(O)CNC(=O)CN)c1` (stereo not drawn), the Potency result was “inactive”.

On to `COC1=CC(=O)C[C@@H](C)[C@]12Oc1c(Cl)c(OC)cc(OC)c1C2=O`, for which the Potency result is “inactive”.

As to `CCCCOCCOCCOCc1cc2c(cc1CCC)OCO2`, the Potency entry was “inactive”.

Regarding `CCc1nc(N)nc(N)c1-c1ccc(Cl)cc1`, the Potency entry is “inactive”.

On to `Cc1ccc(-c2nc3ccc(C)cn3c2CC(=O)N(C)C)cc1`, for which the Potency entry is “inactive”.

For `Cc1ccc(NC(=O)c2ccc(CN3CCN(C)CC3)cc2)cc1Nc1nccc(-c2cccnc2)n1`, the Potency result was “inactive”.

Turning to `c1cnc2cc3c(cc2n1)C1CNCC3C1`, the Potency result was “inactive”.

Consider `CN(C)CC/C=C1\c2ccccc2COc2ccccc21`, for which the Potency entry was “inactive”.

For the compound `CC(=O)CCCCn1c(=O)c2c(ncn2C)n(C)c1=O`, the Potency result is “inactive”.

Consider `CN1C[C@H]2c3ccccc3Oc3ccc(Cl)cc3[C@@H]2C1`, for which the Potency result is “inactive”.

`CNS(=O)(=O)Cc1ccc2[nH]cc(CCN(C)C)c2c1`: the Potency result is “inactive”.

As to `Cc1c2oc3c(C)ccc(C(=O)N[C@@H]4C(=O)N[C@H](C(C)C)C(=O)N5CCC[C@H]5C(=O)N(C)CC(=O)N(C)[C@@H](C(C)C)C(=O)O[C@@H]4C)c3nc-2c(C(=O)N[C@@H]2C(=O)N[C@H](C(C)C)C(=O)N3CCC[C@H]3C(=O)N(C)CC(=O)N(C)[C@@H](C(C)C)C(=O)O[C@@H]2C)c(N)c1=O` (I: T[dV]P[Sar][NMeV] / II: T[dV]P[Sar][NMeV]; ester I:1-I:C, II:1-II:C; linker I:N-II:N via Actinocin(9to1)), the Potency result was “inactive”.

For the compound `CC1OC(C)OC(C)O1` (stereo not drawn), the Potency result was “inactive”.

In the case of `CC(=O)O[C@]1(C(C)=O)CC[C@H]2[C@@H]3C=C(Cl)C4=CC(=O)[C@@H]5C[C@@H]5[C@]4(C)[C@H]3CC[C@@]21C`, the Potency entry is “inactive”.

Take `Clc1ccc(CCC(Cn2ccnc2)Sc2c(Cl)cccc2Cl)cc1` (stereo not drawn): the Potency entry was “inactive”.

Turning to `CC(C)C[C@H](NC(=O)[C@H](CCc1ccccc1)NC(=O)CN1CCOCC1)C(=O)N[C@@H](Cc1ccccc1)C(=O)N[C@@H](CC(C)C)C(=O)[C@@]1(C)CO1`, the Potency was 0.485 µM (active).

In the case of `CCN(CC)C(=O)N[C@@H]1C=C2c3cccc4[nH]cc(c34)C[C@@H]2N(C)C1`, the Potency entry was “inactive”.

As to `CC(C)(C)NC(=O)[C@H]1CC[C@H]2[C@@H]3CC[C@H]4NC(=O)C=C[C@]4(C)[C@H]3CC[C@]12C`, the Potency result was “inactive”.

On to `Cn1cnc([N+](=O)[O-])c1Sc1ncnc2nc[nH]c12`, for which the Potency entry was “inactive”.

As to `CC[C@H](C)C(=O)O[C@H]1C[C@@H](C)C=C2C=C[C@H](C)[C@H](CC[C@@H]3C[C@@H](O)CC(=O)O3)[C@H]21`, the Potency result is “inactive”.

As to `CNCC[C@@H](Oc1ccccc1C)c1ccccc1`, the Potency entry was “inactive”.

As for `CC(C)c1c(C(=O)Nc2ccccc2)c(-c2ccccc2)c(-c2ccc(F)cc2)n1CC[C@@H](O)C[C@@H](O)CC(=O)O`, the Potency result was “inactive”.
